# Compound activity as filed in PubChem.
# UHRF1 MBD2 ctr = UHRF1 methyl-DNA binding inhibition. UHRF1 binding to methylated oligo, TR-FRET. inhibition, % at 4.4 µM. Q96T88. 370,000 compounds, 0.75% hits; in the data active = inhibition above about 21%;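 note: UHRF1 SRA domain binding a hemimethylated CpG hairpin DNA probe; 0% = median of test compound wells and 100% = reference inhibitor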
# Target sequence (Q96T88 whole entry, looked up, the tested form may be a part): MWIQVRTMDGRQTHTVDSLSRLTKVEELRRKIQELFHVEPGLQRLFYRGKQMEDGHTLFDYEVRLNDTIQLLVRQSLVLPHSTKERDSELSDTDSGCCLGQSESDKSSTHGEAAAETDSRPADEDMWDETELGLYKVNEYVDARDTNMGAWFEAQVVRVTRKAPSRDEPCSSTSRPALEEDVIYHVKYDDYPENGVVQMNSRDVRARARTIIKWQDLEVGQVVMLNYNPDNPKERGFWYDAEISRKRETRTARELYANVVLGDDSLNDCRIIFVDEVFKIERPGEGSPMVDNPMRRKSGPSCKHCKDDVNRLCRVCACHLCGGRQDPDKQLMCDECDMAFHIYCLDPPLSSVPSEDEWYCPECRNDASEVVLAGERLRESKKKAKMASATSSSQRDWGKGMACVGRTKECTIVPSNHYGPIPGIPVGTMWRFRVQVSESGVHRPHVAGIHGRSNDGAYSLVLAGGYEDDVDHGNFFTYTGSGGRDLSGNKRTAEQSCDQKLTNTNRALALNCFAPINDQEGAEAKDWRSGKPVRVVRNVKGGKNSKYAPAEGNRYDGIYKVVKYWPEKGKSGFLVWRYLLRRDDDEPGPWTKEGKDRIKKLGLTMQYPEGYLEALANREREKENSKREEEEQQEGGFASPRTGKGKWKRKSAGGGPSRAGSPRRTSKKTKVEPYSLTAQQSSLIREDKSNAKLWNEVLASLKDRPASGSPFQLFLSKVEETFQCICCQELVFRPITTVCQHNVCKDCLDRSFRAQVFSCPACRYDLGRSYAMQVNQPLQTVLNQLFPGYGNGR
# LEDGF integ inh = blocks HIV-1 LEDGF/p75-dependent DNA integration. TR-FRET IN-LEDGF/p75 DNA integration, Eu/Cy5. inhibition, % at 3.7 µM. AID 743269. 370,000 compounds, 0.64% hits;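 active = inhibition above the screen-wide mean plus 3 SD, cut at about 13% in these data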;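 note: signal is the Cy5 over europium emission ratio at 671 and 618 nm; 0% = plate median of compound wells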
# PLC-gamma1 inh = blocks human PLC-gamma1 enzyme activity. P19174. purified PLC-gamma1, fluorogenic substrate, fluorescence. inhibition, % at 12.2 µM. 370,000 compounds, 0.84% hits. AID 720700; in the data active = inhibition above about 9.5%
# PLCb3 inh = inhibitors of human phospholipase C beta3; Q01970; Purified PLC-beta3, fluorogenic substrate, fluorescence; inhibition, % at 12.2 µM; 370,000 compounds, 0.18% hits; in the data active = inhibition above about 11%;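 note: 0% = median of compound wells on plate and 100% = full blocker control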
# MBD2 inh = blocks human MBD2 binding to methylated DNA. Q9UBB5. inhibition, % at 4.4 µM. 370,000 compounds, 0.31% hits. TR-FRET, MBD2 binding to methylated oligonucleotide. AID 686964; in the data active = inhibition above about 13%
# IN multimer up = counter-screen for LEDGF/p75 integration inhibitors: HIV-1 integrase multimerization activators | shares compounds with LEDGF integ inh | TR-FRET HIV-1 integrase multimerization, biochemical | activation, % at 7.7 µM | 2,000 compounds, 17% hits | AID 1053131; in the data active = activation above about 8.9%
# TR-FRET interf = counter-screen for LEDGF/p75 integration inhibitors: TR-FRET optical interference | 2,000 tested, under 10 active | TR-FRET optical interference counterscreen, HIV-1 IN multimerization | shares compounds with LEDGF integ inh | inhibition, % at 7.7 µM;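 active = inhibition above the mean over all tested compounds plus 3 SD, which no compound reached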;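 note: 0% = integrase with antibodies and DMSO and 100% = antibodies without integrase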
# IN-LEDGF confirm = confirmation of HIV-1 LEDGF/p75-dependent integration inhibitors; shares compounds with LEDGF integ inh; TR-FRET LEDGF/p75-dependent HIV-1 integration, biochemical; inhibition, % at 3.7 µM; 2,000 compounds, 36% hits; in the data active = inhibition above about 14%
# The depositor's hits bear a star; i = inactive; nt = not tested or not shown. Compounds with a hit are over-represented: about 2.4% of the library has one in this group of screens.
SMILES,UHRF1 MBD2 ctr,LEDGF integ inh,PLC-gamma1 inh,PLCb3 inh,MBD2 inh,IN multimer up,TR-FRET interf,IN-LEDGF confirm
Clc1ccccc1N=Nc1ccccn1,5,25*,-25,-28,-1,1,-4,16*
O=C(OCc1c(Cl)cccc1Cl)c1cccnc1Cl,1,-1,-2,1,0,nt,nt,nt
COc1ccc(OC)c(S(=O)(=O)N2CCCCC2C(=O)N2CCN(c3ccccc3F)CC2)c1 (stereo not drawn),-1,-1,-2,-5,2,nt,nt,nt
CC(=O)c1ccc(NC(=O)NNS(=O)(=O)c2ccc([N+](=O)[O-])cc2)cc1,6,-3,8,-6,8,nt,nt,nt
O=C(c1cccs1)N1CC[C@H]2[C@H](CCCN2Cc2ccc(F)cc2)C1,1,-3,0,0,3,nt,nt,nt
CCCOc1ccc(Cc2nn3c(=O)/c(=C/c4ccco4)sc3nc2=O)cc1,23*,27*,-1,-6,3,4,-15,15*
O=C(CCN1C(=O)c2ccccc2S1(=O)=O)Nc1cccc2ccccc12,13,-5,1,5,3,nt,nt,nt
Cc1ccc(NC(=O)[C@H](NC(=O)[C@@H]2Cc3ccccc3CN2)c2ccccc2)c(C)c1,-1,-7,0,-7,3,nt,nt,nt
C[C@@H](CO)N(Cc1cn(Cc2ccccc2)nn1)S(=O)(=O)c1ccccc1Br,0,3,-2,-1,5,nt,nt,nt
Cc1cc(Br)cc(C=Nc2ccc(N3CCOCC3)cc2)c1O,0,26*,-46,-78,-4,3,-13,17*
N#CC1=C(N)Oc2cc(N)ccc2C1c1ccc(F)cc1 (stereo not drawn),-4,23*,-109,-123,-7,1,-6,1
OCCN1CCCC12CCC(c1ccccc1)CC2 (stereo not drawn),-3,1,2,4,2,nt,nt,nt
O=C(O)c1cc(-c2ccco2)nn1-c1cccc(Cl)c1,28*,15*,2,-26,6,1,-4,11
CN(C)CCCNc1cc(O)c2ncccc2c1,0,30*,-56,-64,-6,-4,22,40*
Cc1cccc2c(N)c3c(nc12)CCCC3 (tested in a mixture with another compound),4,0,-2,-5,-3,nt,nt,nt
COc1ccccc1-n1c(SCC(N)=O)nnc1-c1ccc(S(=O)(=O)N2CCCCC2)cc1,3,0,4,-3,2,nt,nt,nt
O=C(CN1CCCCC1)Nc1cc(Cl)ccc1Oc1ccccc1,-4,-1,1,3,5,nt,nt,nt
CC1(C)OC(=O)C(=Cc2ccc(-c3ccc(Cl)c(C(=O)O)c3)o2)C(=O)O1,35*,15*,3,-5,5,15*,-55,20*
C/C=C/COC(=O)c1[nH]c2c(c1C)C(=O)CC(c1ccco1)C2 (stereo not drawn),20,18*,-30,-45,10,5,-16,21*
CCCCOCCCNC(=O)C[C@H]1C[C@@]2(C(=O)OC)C(=C[C@H](C(C)(C)C)O[C@@H]2C)N(Cc2ccc(Cl)cc2Cl)C1=O,-1,20*,2,5,-6,0,-2,-7
CC1CCN(c2ccc(C(=O)O)cc2NS(=O)(=O)c2ccc(C(C)(C)C)cc2)CC1,1,5,2,-10,8,nt,nt,nt
CCOc1ccc(-n2c(SCC(=O)Nc3ccc4c(c3)OCCO4)nnc2-c2ccncc2)cc1,-2,1,-3,1,3,nt,nt,nt
C=CCN1[C@H](CC(C)C)COc2cccc(N3CCSCC3)c2S1(=O)=O,-1,3,-2,0,1,nt,nt,nt
Oc1ccc(N=Nc2cccc(C(F)(F)F)c2)cc1C=Nc1ccc(N2CCOCC2)cc1,-4,14*,2,1,-3,-1,3,14*
Cc1c(-c2cccc(Cl)c2)nc2ccccc2c1C(=O)NC1CC1,3,21*,1,-6,0,0,0,-3
SMILES,UHRF1 MBD2 ctr,LEDGF integ inh,PLC-gamma1 inh,PLCb3 inh,MBD2 inh,IN multimer up,TR-FRET interf,IN-LEDGF confirm
C=CCN1[C@@H](Cc2ccccc2)COc2cccc(N3CCCC3)c2S1(=O)=O,4,-3,-1,-7,4,nt,nt,nt
COc1c(C(C)(C)C)cc(S(=O)(=O)N2c3ccccc3C[C@H]2C)cc1C(C)(C)C,-1,4,1,4,-7,nt,nt,nt
CCC(C)N(C(=O)CNc1nnnn1-c1ccccc1)C(C)CC (stereo not drawn),-1,-6,3,-2,0,nt,nt,nt
CC(=O)c1cccc(-c2ccc3c(c2)C(C)(Cc2ccc(S(C)(=O)=O)cc2)C(=O)N3)c1 (stereo not drawn),0,48*,0,1,-5,0,3,-2
c1ccc(-c2cn3nc(-c4ccccc4)cnc3n2)cc1,0,90*,-74,-91,-2,-1,2,-3
COC(=O)C1CN(C2CCCC2)CCS(=O)(=O)N1Cc1cn(Cc2ccc(Cl)cc2)nn1 (stereo not drawn),9,5,0,2,6,nt,nt,nt
Cc1cc(O)c(CN(C)C)c2c1C(=O)/C(=C/c1ccco1)O2,16,26*,-197,-258,6,11*,-41,24*
CCOc1ccc(C=Nn2c(-c3ccc(F)cc3)n[nH]c2=S)cc1,-2,2,0,2,-6,nt,nt,nt
O=C1C(Nc2ccccc2)=C(N2CCCCC2)C(=O)c2ccccc21,8,22*,0,2,0,-1,2,34*
CC(C)(C)OC(=O)C[C@H]1C/C=C\C[C@@H](CC(=O)NCCO)C(=O)NC[C@@H](c2ccccc2)OC1=O,-2,76*,2,2,2,0,1,-1
C/C(=C\C(=O)c1ccccc1)Nc1ccc(N2CCOCC2)cc1,1,22*,0,-5,-5,3,-11,-7
COC(=O)[C@]1(C)N[C@H](CN(C)S(=O)(=O)c2ccc(OC)cc2)[C@@H]2C(=O)N(C)C(=O)[C@@H]21,2,10,6,3,-4,nt,nt,nt
O=C(CCCSc1ccccc1)Nc1nc(-c2ccco2)c(-c2ccco2)s1,3,20*,-30,-42,4,3,-13,13
COc1ccc(-c2nc3ccccc3c(=O)n2NC(=O)Cc2ccccc2)cc1,-4,52*,3,2,-3,1,-4,-5
CCN(CC)c1nc2c(c(=O)[nH]c(=O)n2C)n1Cc1ccccc1Cl,5,2,6,2,1,nt,nt,nt
CCCC(=Nc1ccccc1)C1=C(O)C(C(=O)OC)C(C)(C)CC1=O (stereo not drawn),-1,0,0,-1,-2,nt,nt,nt
Clc1ccccc1-c1ccc(CN2CCN(c3ccccc3)CC2)o1,0,31*,0,-6,1,0,1,0
